Measured values published in a collection of fitness landscapes (doi:10.1016/j.celrep.2020.107928).
Whole data set: some 81,000 sequences, median “one-hybrid fitness for binding NBS DNA” near -0.1, cut for the highest 2% near 0.36. For the sample, the highest values were picked, then their nearest neighbours and some sequences at random.

B1: Caulobacter ParB omega fusion; a variant is named by its letters at X, in order, B8GW30 (parent)
chain: MESVVVGEPGMSEGRRGLGRGLSALLGEVDAAPAQAPGEQLGGSREAPIEILQRNPDQPRRTFREEDLEDLSNSIREKGVLQPILVRPSPDTAGEYQIVAGERAWRAAQRAGLKTVPIMVRELDDLAVLEIGIIENVQRADLNVLEEALSYKVLMEKFERTQENIAQTIGKSXSHVANXMRLLXLPDEVQSYLVSGELTAXHARAIAAAADPVALAKQIIEGGLSVRETEALARKAPNLSAGKSKGGRPPRVKDTDTQALESDLSSVLGLDVSIDHRGSTGTLTITYATLEQLDDLCNRLTRGI

Variants of: B1
Assay: one-hybrid fitness for binding NBS DNA (the Noc-binding site; scaled: cognate 1, non-cognate 0); higher = stronger binding
Settings: with NBS DNA site
In short: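 In E. coli USO, a HIS3 reporter with its site placed 19 bp from the promoter was used to select Caulobacter ParB variants randomised at four specificity codons. Growth lasted 48 hours at 37°C on histidine-free M9 containing 0.1 mM IPTG and 5 mM 3-AT. Fitness was taken as the log change in variant-to-wild-type read ratio from Illumina sequencing of pre- and post-selection plasmids, rescaled between the non-cognate and cognate sites.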

Variant	one-hybrid fitness for binding NBS DNA
SNWL	≤ 0.2
SNVR	≤ 0.2
DAAD	≤ 0.2
TRAA	≤ 0.2
DDQR	≤ 0.2
RATT	0.415
RITG	≤ 0.2
RITT	0.421
RATQ	≤ 0.2
RITF	≤ 0.2
RATK	≤ 0.2
TSFV	≤ 0.2
LPSF	≤ 0.2
RRWP	≤ 0.2
RRWD	≤ 0.2
RRWN	0.222
RRWF	≤ 0.2
RRWS	0.628
RRWH	0.401
HLQS	≤ 0.2
MSNG	≤ 0.2
HQPF	≤ 0.2
PSTH	≤ 0.2
GLWQ	≤ 0.2
RYTT	0.461
RYTK	≤ 0.2

Variant	one-hybrid fitness for binding NBS DNA
RYTS	0.453
RYTP	≤ 0.2
RYTC	≤ 0.2
RYTR	0.469
RYTN	≤ 0.2
RYTD	≤ 0.2
RYTH	≤ 0.2
TSVC	≤ 0.2
LPCE	≤ 0.2
YSAT	≤ 0.2
QSLD	≤ 0.2
QKLP	≤ 0.2
QSLH	≤ 0.2
QMLH	≤ 0.2
QMLR	0.5
QALP	≤ 0.2
QKLR	0.491
QMLD	≤ 0.2
QALH	≤ 0.2
QSLR	0.452
QKLN	≤ 0.2
QALR	0.424
DSDF	≤ 0.2
RWRC	≤ 0.2
PLVT	≤ 0.2
DMHW	≤ 0.2

Variant	one-hybrid fitness for binding NBS DNA
TRSF	≤ 0.2
IKKC	≤ 0.2
QILR	0.335
QHLP	≤ 0.2
QHLH	≤ 0.2
QTLN	≤ 0.2
QTLH	0.223
QCLR	0.562
QHLR	0.445
QPLR	≤ 0.2
QTLR	0.639
WSWT	≤ 0.2
AVHS	≤ 0.2
GHKE	≤ 0.2
MTRR	0.273
QQHG	≤ 0.2
QQHF	≤ 0.2
DQRR	≤ 0.2
QQYR	0.578
QQAP	≤ 0.2
QQAR	0.654
QQRE	0.332
QQAN	≤ 0.2
QQHR	0.683
QQYP	≤ 0.2
DQYR	≤ 0.2

Variant	one-hybrid fitness for binding NBS DNA
QQRR	1.09
KIQL	≤ 0.2
YWII	≤ 0.2
AFHM	≤ 0.2
TVSR	≤ 0.2
PDRQ	≤ 0.2
TNMG	≤ 0.2
QQLM	≤ 0.2
QQCR	0.63
QQGK	≤ 0.2
NQFR	≤ 0.2
QQFR	0.491
QQGR	0.672
QQGC	≤ 0.2
QQLG	≤ 0.2
QQCK	≤ 0.2
QQCD	≤ 0.2
QQLR	0.567
TPFT	≤ 0.2
ATSG	≤ 0.2
VDTI	≤ 0.2
HTCG	≤ 0.2
PHKP	≤ 0.2
NAEM	≤ 0.2
IYRA	≤ 0.2
LQHD	≤ 0.2

Variant	one-hybrid fitness for binding NBS DNA
WGPQ	≤ 0.2
LPFS	≤ 0.2
QQWY	≤ 0.2
QQSR	0.635
QQEG	≤ 0.2
QQSC	≤ 0.2
QQER	0.426
QQQD	≤ 0.2
QQQR	0.586
QQEY	≤ 0.2
QQSG	≤ 0.2
QQWM	≤ 0.2
QQWR	0.514
QQQP	≤ 0.2
YILL	≤ 0.2
KDKK	≤ 0.2
ANDS	≤ 0.2
PLNC	≤ 0.2
EYLC	≤ 0.2
RVEC	≤ 0.2
GVRI	≤ 0.2
ESSI	≤ 0.2
DESV	≤ 0.2
QRGF	0.33
QRGN	0.418
QPGN	≤ 0.2

Variant	one-hybrid fitness for binding NBS DNA
QRGH	0.616
QCGS	0.487
QSGS	0.358
QMGN	≤ 0.2
QCGH	0.282
QMGP	≤ 0.2
QPGS	≤ 0.2
QCGN	≤ 0.2
QMGS	0.42
NPLC	≤ 0.2
QMPM	≤ 0.2
ANEK	≤ 0.2
DSVS	≤ 0.2
KKWY	≤ 0.2
CPMG	≤ 0.2
LRFA	≤ 0.2
LPEF	≤ 0.2
WQTP	≤ 0.2
ANVT	≤ 0.2
ITKV	≤ 0.2
TWPS	≤ 0.2
FCRR	0.277
LVQT	≤ 0.2
